PI4K2A block – PI4K2A (human) kinase inhibition; Q9BTU6; AID 1346378; activity change, negative = inhibition, % at 76.9 µM; purified PI4K2A, ADP-Glo luminescence, 1 h; stronger effect = lower value; 420,000 tested, 0.13% active; in the data active = activity change below about -50%; inconclusive = mostly about -30% to -49%;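 also: -100% = wells without enzyme as full effect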
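PI4K2A activity was measured by ADP-Glo luminescence: enzyme (4 ug/mL stock) and phosphatidylinositol (1.2 mM stock) in Tris pH 7.5/MgCl2/EGTA/Triton X-100 buffer were reacted with ATP (300 microM stock) for one hour at ambient temperature.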
LDHA inh – blocks human lactate dehydrogenase A | 480,000 tested, 0.15% active | AID 1347041 | activity change, % (values are at about 110 or 230 µM) | purified LDHA, NADH/diaphorase-resazurin fluorescence; stronger effect = lower value | P00338; in the data active = activity change below about -30%; inconclusive = mostly about -25% to -30%;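 also: plate controls were DMSO wells for no effect and wells without enzyme for full effect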
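LDH5 2 nM; NADH 0.06 mM, pyruvate 0.2 mM; 200 mM Tris pH 7.4, EDTA, Tween-20; 5 min RT. Detection: diaphorase 0.133 mg/mL + resazurin 37 µM, fluorescence ex540/em590 at 0 and 20 min; normalized to enzyme-free and DMSO wells.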
PI5P4K alpha inh – inhibitors of human PI5P4K alpha; P48426; PI5P4Kalpha enzyme, ADP-Glo luminescence, 60 min; stronger effect = lower value; max response, %; 330,000 tested, 1.2% active; active = max response of -50% or lower; inconclusive = between -30% and -50%; inactive = -30% or higher; also: value at the top dose of about 77 µM; % is scaled to controls: 0 for no effect and ±100 for the full control effect
Target sequence (P48426 whole entry, looked up): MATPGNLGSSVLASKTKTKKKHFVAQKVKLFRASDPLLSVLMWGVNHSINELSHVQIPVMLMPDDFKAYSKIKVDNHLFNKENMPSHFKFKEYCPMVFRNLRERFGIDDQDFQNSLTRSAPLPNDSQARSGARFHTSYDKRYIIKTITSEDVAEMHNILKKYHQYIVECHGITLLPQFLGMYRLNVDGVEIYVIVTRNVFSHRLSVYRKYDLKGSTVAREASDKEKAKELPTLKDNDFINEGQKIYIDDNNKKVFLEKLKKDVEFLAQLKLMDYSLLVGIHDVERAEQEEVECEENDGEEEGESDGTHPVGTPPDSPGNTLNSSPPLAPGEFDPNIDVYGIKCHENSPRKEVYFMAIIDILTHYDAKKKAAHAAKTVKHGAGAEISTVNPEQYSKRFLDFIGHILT
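Single end-point luminescence (ADP-Glo) quantified ADP from PI5P4Kalpha turnover; ATP 5 microM final, 1 h at RT, 0.1% CHAPS and 0.28 mM EGTA in HEPES pH 7.4.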
DRD3 agonist – D3 dopamine receptor (human) agonism | P35462 | D3R DiscoveRx beta-arrestin cells, luminescence, 90 min | max activation, % | 410,000 tested, 0.58% active | AID 652048; in the data active = max activation above about 30%; also: 0% is about no effect
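Agonist mode: compounds and dopamine controls were applied to plated cells for 90 min at 37 degrees C after an overnight attachment at 1500 cells/well. Luminescent read-out followed 30 - 60 minutes at room temperature with DiscoveRx detection reagent.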
D3 antag – D3 dopamine receptor (human) antagonism. D3R cells, DiscoveRx beta-arrestin luminescence, antagonist mode; stronger effect = lower value. max response, negative = inhibition, %. 360,000 tested, 2.5% active. AID 652054; in the data active = max response below about -50%; inconclusive = no clear call, values can overlap the other calls; also: % is scaled to controls: 0 for no effect and ±100 for the full control effect
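Cells plated overnight at 1500 cells/well, then exposed to library compounds with dopamine controls for 90 minutes at 37 degrees C. DiscoveRx reagent added for 30–60 minutes at room temperature; luminescence read, quantitative HTS format.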
An asterisk follows results filed as active; ? = inconclusive; · = not tested or not shown. The list is not random: actives were taken first. Their share in the collection is about 3.3%.

SMILES	PI4K2A block	LDHA inh	PI5P4K alpha inh	DRD3 agonist	D3 antag
O=C(NC1CCN(Cc2ccccc2)CC1)c1cccc(S(=O)(=O)Nc2ccc(SC(F)F)cc2)c1	-5	1	-15	-26	-101*
O=C(Nc1ccncc1)c1cc(-c2ccccc2)nc2ccccc12	4	9	-8	4	132
CCOc1ccc(-n2nc3ccc(NC(=O)COc4ccc(OC)cc4)cc3n2)cc1	-2	-12	·	2	·
CCn1c(SCC(=O)N2CCCc3ccccc32)nnc1-c1cccs1	-1	-8	·	5	-68*
Cl/C(=N\Nc1c(Cl)cc(Cl)cc1Cl)c1ccccc1	·	0	·	·	·
CC(=O)Nc1cccc(-c2cc(NC(C)=O)c3ncc(-c4cccc(C(C)=O)c4)n3c2)c1	2	-2	-11	17	13
COc1ccccc1-c1nc(Cn2nnc(C(=O)NCc3ccc(Cl)cc3)c2N)c(C)o1	·	-1	·	·	·
O=C(CN1CCOCC1)N1c2ccccc2Sc2ccccc21	-1	-1	-4	1	-6
OC(COc1cccc2ccccc12)CN1CCOCC1 (configuration not stated)	1	-11	-7	-10	-18
O=c1c2ccccc2cnn1Cc1n[nH]c(=S)n1-c1cc(Cl)cc(Cl)c1	0	-1	2	-7	-57*
NNc1cc(Cl)ccc1[N+](=O)[O-]	·	11	·	·	·
Cc1nc(N2CCc3ccccc3C2)[nH]c(=O)c1Cc1ccccc1	8	-5	-2	3	12
CC1CCN(C(=O)c2[nH]c(C(F)(F)F)nc2-c2ccccc2)CC1	-7	0	6	8	-69*
CN(CCCOc1ccccc1Br)Cc1ccccc1	-7	-6	-4	-17	-98*
CCSCc1ccc(C(=O)C(C#N)C(=O)NC(C)C)cc1 (configuration not stated)	·	0	·	·	·
COc1cccc2c1NC(C(=O)O)C1CC=CC21 (configuration not stated)	-21	21	-96*	2	6
COCCOCC(O)CN1CCN(c2ccccc2)CC1 (configuration not stated)	2	-13	0	11	-78*
COc1ccc(OCCN2CCC(C(=O)NC(c3ccc(Cl)cc3)c3cnccn3)CC2)cc1 (configuration not stated)	-9	-6	2	-13	?
Cc1ccc(CC(=O)Nc2ccc(F)c([N+](=O)[O-])c2)cc1C	-1	1	2	2	16
CCn1cnc2c1c(=O)n(CC(=O)NCCc1ccccc1F)c(=O)n2Cc1ccccc1	·	-10	·	·	·
Cc1ccc2c(c1)C(=O)C(=O)N2Cc1ccc(Br)cc1	23	2	-24	-37	?
CC1(C)CC(=O)C=C(Nc2ccc(C(=O)O)cc2)C1	-11	-3	-6	1	111
O=C1C=C(c2ccccc2)C(=O)N1Nc1ccccc1	17	-2	-17	4	?
CC(NCc1c[nH]c2ccccc12)c1ccccc1 (configuration not stated)	·	0	·	·	·
O=C(NN=C(c1ccccc1)c1ccccc1)C(CCl)C1CCCCC1 (configuration not stated)	-7	-3	0	3	-51*
SMILES	PI4K2A block	LDHA inh	PI5P4K alpha inh	DRD3 agonist	D3 antag
Cc1ccc2nc(N3C(=O)C(O)=C(C(=O)c4ccc(C)o4)C3c3cccc(O)c3)sc2c1 (configuration not stated)	-4	2	-58*	0	-26
CCC(C)NC(=O)c1ccc(Oc2nccnc2Sc2ccccc2)cc1 (configuration not stated)	·	-1	·	·	·
COc1ccc(CNC(=O)C(c2ccc(C)o2)N(Cc2cccs2)C(=O)Cc2cccs2)cc1 (configuration not stated)	2	0	-8	3	-57*
COc1ccc(/C=C2\SC(=S)N(CCCC(=O)Nc3ccccc3C(=O)O)C2=O)cc1OC	-1	1	-64*	18	109
O=C(O)c1ccc(NC2=C(Cl)C(=O)c3ccccc3C2=O)cc1	-24	-1	-19	-23	?
COc1ccc(Br)c(C(=O)OCc2cc(C(C)=O)ccc2OC)c1	·	6	·	·	·
CC(=O)N(c1cccc(C)c1)c1nc(CSc2nnc(C3CC3)n2C2CC2)cs1	·	-1	·	·	·
COc1ccc(-c2csc(NCCn3c(C)nc4cc(C(F)(F)F)ccc43)n2)cc1	9	1	8	37*	73
COc1ccc(N2C(=O)C(Cl)=C(Oc3cccc(OC)c3)C2=O)cc1	-6	2	-87*	-18	-58*
CCOc1ccc(OCc2ccc(C(=O)N/N=C(\C)c3ccccn3)cc2)cc1	2	0	0	-26	-81*
O=C(c1[nH]c(C(F)(F)F)nc1-c1ccccc1)N1CCN(c2cccc(C(F)(F)F)n2)CC1	-4	-1	9	-6	-55*
Cc1cc(Cl)ccc1OCc1n[nH]c(=S)n1C1CCCCC1	4	8	-5	-3	-64*
CN(CCOc1ccccc1Cl)Cc1cc(=O)oc2cc(O)ccc12	·	1	·	·	·
CCCN(CCC)Cc1cc2ccccc2c2c1COC2	4	-2	-9	-13	-64*
O=C(O)c1cccc(NC(=O)c2ccc3c(c2)C(=O)N(Cc2ccco2)C3=O)c1	-4	-4	-26	8	7
CC1CCC(C(C)C)C(OC(=O)Cn2c(-c3ccccc3)[n+](C)c3ccccc32)C1 (configuration not stated)	3	-4	-6	-21	-19
C/C(=N\NC(=O)CSc1nc(C)[nH]c1[N+](=O)[O-])c1ccc(F)cc1	-1	-5	-67*	0	6
S=c1[nH]nc(-c2ccc(Cl)cc2)n1-c1ccc(Cl)cc1	-1	-6	0	1	-13
COc1cccc2cc(C(=O)Nc3cccc(O)c3)c(=O)oc12	·	6	·	·	·
Cc1ccc(NC(=O)Cn2cnc(S(=O)(=O)N3CCOCC3)c2)c(Cl)c1	·	1	·	·	·
COc1ccc2nc(Nc3nc(CSc4nnnn4-c4ccccc4)cc(=O)[nH]3)nc(C)c2c1	0	-13	3	7	-59*
CN1c2ccsc2C(O)=C(C(=S)Nc2ccccc2)S1(=O)=O	-7	0	-21	1	-72*
OC(COCC1COc2ccccc2O1)CN1CCN(c2ccccc2)CC1 (configuration not stated)	-4	-5	-2	33*	-7
Cc1oc(-c2ccc(Cl)cc2)nc1Cn1nc(C)c2c(C)onc2c1=O	·	13	·	·	·
COc1ccc(C=C2C(=O)c3ccccc3C2=O)cc1O	?	-2	-60*	2	14
SMILES	PI4K2A block	LDHA inh	PI5P4K alpha inh	DRD3 agonist	D3 antag
CCCCN(CCCC)Cc1cc2ccccc2c2c1COC2	-81*	8	32	-11	-1
COc1cc(OC)cc(C(=O)N2CCN(C3CCCCC3)CC2)c1	1	-10	0	-6	?
O=C1C2CCCN2C(=O)N1CCCCN1CCN(c2ccccc2)CC1 (configuration not stated)	2	0	-2	30	-24
O=C(CCc1ncc(-c2ccccc2)o1)Nc1ccc2ccccc2c1	·	7	·	·	·
CCCNC(=O)c1cc(C)c(CC)s1	·	-16	·	·	·
CN(c1ccccc1)S(=O)(=O)c1ccc2ccccc2c1	-2	1	6	-4	8

Screening results (PubChem BioAssay)
